From PubChem BioAssay AID743269 (The Scripps Research Institute Molecular Screening Center, 2014) come the findings set out here.

In all, about 370,000 compounds went through this assay and about 2,400 (0.65%) were called active. The sample as a whole holds a higher share of actives than the screen did. Values without a mark were called inactive.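 How the source made its calls: active means inhibition above the screen-wide mean plus 3 SD (cut at about 13% in these data); inactive means the rest.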

This assay deals with HIV-1 integrase (with human LEDGF/p75). Kind of assay: blockers of LEDGF/p75-dependent integrase strand transfer – biochemical, TR-FRET, high throughput, primary screen (AID 743269).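 Further: signal is the Cy5 over europium emission ratio at 671 and 618 nm; 0% = plate median of compound wells.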 The following applies: TR-FRET IN-LEDGF/p75 DNA integration, Eu/Cy5; at 3.7 µM; active compounds read high. For orientation: Time-resolved FRET reads energy transfer from a long-lived donor to a nearby acceptor.
As to `Cc1c(C#N)c(NC(=O)c2ccccc2)n(Cc2ccccc2)c1C`, the inhibition (commonly the relative decrease from the control value, in per cent) is 0.96%.
As to `CN(C)c1ccc(NC(=O)NC2CCCCN(Cc3ccc(Cl)cc3)C2=O)cc1` (stereo not given), the inhibition was 6.63%.
On to `COc1ccc2c(c1)c(=Cc1ccc(N(C)C)cc1)c1cc(-c3ccccc3)[n+](C)n12`, for which the inhibition was 18.8% (active).
Turning to `COc1ccc(-n2c(SCC(=O)Nc3ccccc3-c3ccccc3)nnc2-c2cccnc2)cc1`, the inhibition is -1.52%.
For `COc1ccc(CN2CCN(Cc3cn(C)nc3-c3ccccc3)CC2CCO)c(C)c1C` (stereo not given), the inhibition was 3.11%.
On to `O=C(CC(Cc1ccccc1)C(=O)O)NCCc1ccc2c(c1)OCO2` (stereo not given), for which the inhibition was -1.84%.
`CCOc1ccc(NC(=S)NC(=O)/C=C/c2ccc(OC)cc2)c([N+](=O)[O-])c1`: the inhibition was 5.44%.
In the case of `CC[C@@H](CCC(=O)N(c1ccccc1)c1ccccc1)C1CC1`, the inhibition is -0.47%.
As to `CCN(CC)CCCC(C)n1c2nc(=O)[nH]c(=O)c-2nc2cc(Cl)ccc21` (stereo not given), the inhibition was 19.5% (active).
Regarding `COc1ccc(C(C)=O)cc1CSc1nc2nc(C)cc(C)n2n1`, the inhibition is -4%.
The same measure for `CCOC(=O)[C@]12CCCCC/C=C\1N(Cc1ccc(OC)cc1)C(=O)[C@H]2CC(=O)NCc1ccc(C)o1`: -2.04%.
Take `COc1ccccc1-c1cc(C(=O)NCCCn2ccnc2)no1`: the inhibition was 16.7% (active).
The same measure for `O=S1(=O)c2ccc(Br)cc2OC[C@H](Cc2ccccc2)N1Cc1cn(Cc2ccccc2)nn1`: -5.3%.
Take `COc1cc(/C=C2\CCCc3c2nc2ccccc2c3C(=O)O)cc(Cl)c1O`: the inhibition was 30.4% (active).
`Cc1ccc(S(=O)(=O)N/N=C(\c2ccccc2)C2CC2)cc1`: the inhibition was 0.27%.
Regarding `CN(C)[C@@H]1C(=O)C(C(N)=O)=C(O)[C@@]2(O)C(=O)C3=C(O)c4c(O)ccc(Cl)c4[C@@H](O)[C@H]3C[C@@H]12`, the inhibition is 38.5% (active).
Turning to `COC(=O)C[C@@H]1CC[C@@H]2[C@@H](COc3ccc(NC(=O)Nc4ccc(F)c(F)c4)cc3C(=O)N2C)O1`, the inhibition was 0.03%.
Consider `O=C(CSc1nc2ccccc2n1Cc1ccccc1Cl)N/N=C\c1c[nH]c2ccccc12`, for which the inhibition was 5.76%.
Turning to `Cc1ccc(S(=O)(=O)N[C@H](CO)C(C)C)cc1`, the inhibition was 4.45%.
With `COC(=O)c1cccc(Cn2ccc3ccc(-c4ccc5ccn(C(=O)c6ccccc6C)c5c4)cc32)c1`, the inhibition is 1.28%.
The same measure for `NC(=O)c1ccccc1NC(=O)c1ccccc1F`: 30.1% (active).
The same measure for `C/C(=N\Nc1ccc(Cl)nn1)c1ccccc1O`: -4.19%; for `Cc1cc(NC(=O)COC(=O)/C=C/c2ccc(C)o2)no1`: -2.47%.
As for `O=C(CSc1nc2sc3c(c2c(=O)n1-c1ccccc1)CCCC3)NN=Cc1ccc(OCc2ccccc2)cc1`, the inhibition was -1.95%.
The same measure for `CCOC(=O)c1ccc(NC(=O)c2c(N)n(C)c(=O)[nH]c2=O)cc1`: -0.3%.
